Source: PubChem (National Center for Advancing Translational Sciences (NCATS))
SARS PLpro yeast = inhibitors of SARS-CoV papain-like protease in yeast. actives 0.19% (n = 330,000). S. cerevisiae expressing SARS-CoV PLpro, growth rescue. Potency, µM (highest dose often 32.9 µM), hits mostly activators; calls by dose curve; further: nearly all actives have a fitted effect of over 55% in size
Pf growth 96h = P. falciparum growth inhibition at 96 hours; AID 504834; Potency, µM (titrated, usually from 28.7 µM), actives largely listed as inhibitors; actives 6.9% (n = 320,000); P. falciparum luciferase reporter growth, 96 h
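Two-generation exposure (96 h) targets delayed-death phenotype. Reporter parasites carrying integrated firefly luciferase, in red cells at 2% hematocrit and 0.05% parasitemia final, kept at 37 C, 5% CO2; luminescence loss indicates inhibition.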
Pf growth 48h = inhibits P. falciparum growth in the first generation, 48 h; P. falciparum luciferase growth in erythrocytes, 48 h; Potency, µM (doses to about 28.7 µM), usual class: inhibitors; actives 5.9% (n = 310,000)
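Cell-based growth assay: transgenic P. falciparum expressing firefly luciferase, cultured in red cells within RPMI 1640 containing 0.5% w/v Albumax, 24 mM bicarbonate and gentamycin. A drop in luciferase activity indicates inhibition.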
Sm TGR inh = S. mansoni TGR enzyme inhibition | Potency, µM (series often up to 114 µM), usual class: inhibitors | Q962Y6 | purified TGR, DTNB reduction, TNB absorbance 405 nm | actives 3% (n = 360,000); further: nearly all actives have a fitted effect of over 60% in size
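TGR 20 nM + NADPH 100 uM (dispensed conc.), cpd preinc 15 min RT; start with NADPH (500 uM addition) then DTNB (15 mM addition). Kinetic TNB absorbance, 405 nm filter. Four-parameter Hill fit across titration.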
Numbers stand for hits; i = inactive; ? = inconclusive; nt = no result shown; ! = not active in a repeat; [ ] = remark or other dose. Compounds with a hit are over-represented: about 12% of the library has one in this group of screens. Unless noted, the call rests on the fitted dose curve; in most records, active means well fitted curve in the direction sought with a large enough effect; inconclusive means small, poorly fitted or top-dose-only effect, or another doubt; inactive means no such curve, though single readings can be large; an effect the other way counts as inactive or inconclusive.

SMILES | SARS PLpro yeast | Pf growth 96h | Pf growth 48h | Sm TGR inh
CCCCNC(=O)C(CC)Sc1nc2ccccc2c(=O)n1CCc1ccc(OC)c(OC)c1 (stereo not drawn) | nt | nt | nt | i
O=C(Cc1cccs1)N/N=C/C=C/c1ccco1 | i | ? | i | 4µM
CC12CCC(=O)N1C(C(=O)Nc1cc(C(F)(F)F)ccc1N1CCCCC1)CS2 (stereo not drawn) | i | ? | 9.3µM | i
O=C(NCc1ccccc1)C1CCC(CNc2c(N3CCCCC3)c(=O)c2=O)CC1 (stereo not drawn) | i | 12µM | i | i
O=C(N/N=C/c1ccccc1O)C1CC(=O)N(c2ccc(Cl)cc2)C1 (stereo not drawn) | i | i | 11.7µM | i
COc1ccc(NC(=O)C(=O)c2cn(CC(=O)N3CCCC3)c3ccccc23)cc1OC | i | ? | i | i
Cc1cccc(N(C(=O)Cn2nnc3ccccc32)C(C(=O)NCc2ccco2)c2ccncc2)c1 (stereo not drawn) | i | nt | i | ?
Cc1oc(-c2ccc(Cl)cc2)nc1CS(=O)CC(=O)NC1CC1 (stereo not drawn) | i | ? | i | 16µM
COc1ccc(/C=C2/SC(=S)N(Cc3ccccc3)C2=O)cc1O | i | ? | 8.3µM | i
Cc1cc(F)ccc1NC(=O)Cn1cc(S(=O)(=O)NC(C)C)c(S(=O)(=O)NC(C)C)c1 | nt | nt | nt | i
COc1ccc(CN2CCN(CC(=O)Nc3ccccc3C(=O)NC3CC3)CC2)cc1F | i | ? | 10.4µM | i
Cc1cc(C)n(CCc2nc3c4ccccc4nc(N4CCN(c5ccccc5F)CC4)n3n2)n1 | nt | nt | nt | i
CC(=O)N1CCOc2ccc(S(=O)(=O)N3C(C)CCCC3C)cc21 (stereo not drawn) | i | i | i | i
Cc1ccc(C)c(NC(=O)CNC(=O)N2CC(=O)Nc3ccccc32)c1 | i | i | i | i
CCc1nc(NCc2ccccc2)c(C#N)c2c1CCCC2 | i | ? | 10µM | i
CC(C)CN(C(=O)c1cccc(S(=O)(=O)N2CCN(Cc3ccccc3)CC2)c1)C1CCS(=O)(=O)C1 (stereo not drawn) | i | ? | i | i
O=C(c1ccc(OC2CCN(CCc3ccccc3)CC2)cc1)N1CCC(CO)CC1 | i | ? | i | i
COc1ccc2c(c1)c(C(C)=O)c(C)n2CCc1ccc(OC)c(OC)c1 | i | i | i | i
COc1ccc(C(C(=O)NCc2ccccc2)N(C(=O)c2snc(C(N)=O)c2N)c2ccccc2OC)cc1OC (stereo not drawn) | i | i | 10.4µM | i
CCCn1nc(C(=O)NNC(=O)c2cccc(S(=O)(=O)NC(C)C)c2)c2ccccc2c1=O | i | 1.17µM | 3.29µM | i
O=C1CC(N2CCOCC2)C(=O)N1CCN1C(=O)CC(N2CCOCC2)C1=O (stereo not drawn) | i | i | i | i
COc1ccc(C2CC(C(F)(F)F)n3ncc(C(=O)Nc4cccc(O)c4)c3N2)cc1OC (stereo not drawn) | i | nt | 10.4µM | i
COc1ccc(C2C(C(=O)Nc3cccnc3)=C(C)Nc3nc(-c4ccco4)nn32)cc1 (stereo not drawn) | i | i | nt | 50µM
COc1cc(NC(=O)CSc2nc3nc(C)c(Cc4ccc(C)cc4)c(C)n3n2)cc(OC)c1 | nt | nt | nt | i
O=C(CNc1cccc2ccccc12)N/N=C/C=C/c1ccco1 | i | ? | i | i
SMILES | SARS PLpro yeast | Pf growth 96h | Pf growth 48h | Sm TGR inh
Cc1nc(Nc2ccc(Cl)cc2Cl)sc1C(=O)Nc1ccccc1 | i | 11.7µM | ? | i
Cc1cc(C)cc(NC(=O)c2cc(S(=O)(=O)N3CCCCC3)c[nH]2)c1 | nt | nt | nt | i
COc1ccccc1CN=c1c([N+](=O)[O-])nn(-c2ccc3c(c2)OCCO3)n1O | i | i | i | 40µM
CN1CCN(c2ccccc2NC(=O)c2cccc([N+](=O)[O-])c2)CC1 | i | i | i | i
COc1ccc(CCNC(=O)c2ccc3c(=O)n4c(nc3c2)CCC4)cc1OC | i | i | i | i
CCN(CC)c1ccc(N)cc1 | i | ? | 1.9µM | i
Cn1c(=O)c2c(SCC(=O)N3CCc4ccccc43)nc(-c3ccccc3Cl)nc2n(C)c1=O | nt | nt | nt | i
CCOc1ccccc1N(CC(=O)NCC1CCCO1)C(=O)CNS(=O)(=O)c1ccccc1 (stereo not drawn) | i | 15µM | i | i
CCCN1CC(=O)N2C(c3cccc(OC)c3OC)c3[nH]c4ccccc4c3C[C@H]2C1=O (stereo partly drawn) | i | 4.1µM | 9.3µM | i
COC(=O)[C@@]1(Cc2ccc(F)cc2)[C@H]2c3cc(C(=O)N4CCCC4)n(CCCNc4ncc(C(F)(F)F)cc4Cl)c3C[C@H]2CN1C(=O)c1ccccc1 | i | ? | 2.1µM | i
COc1cccc(NC(=O)CSc2nnc3ccc(-c4ccncc4)nn23)c1 | i | i | i | i
CC(C)[C@H](NC(=O)OCc1ccccc1)C(=O)NC(C=O)Cc1ccccc1 (stereo partly drawn) | nt | 3.7µM | 1.31µM | i
CC(NC(=O)c1cccc(S(=O)(=O)N2CCCCCC2)c1)c1ccccc1 (stereo not drawn) | i | ? | ? | i
CCOC(=O)CNC(=O)Cn1nc(N2CCN(c3ccccc3)CC2)ccc1=O | nt | nt | nt | i
O=C1NC(=O)C(=Cc2ccc(SC3CCCCC3)o2)C(=O)N1 | i | i[5.75 µM] | i | 40µM
CCOC(=O)c1nc(C)nc(Sc2n[nH]c(-c3ccccc3)n2)c1C | i | ? | 10µM | i
Cc1cc(C(=O)CS(=O)(=O)c2ccccc2)cc(C)c1O | i | i | i | 22µM
COc1cccc(C(=O)O[C@H]2[C@H](Cc3ccccc3)NS(=O)(=O)[C@H]3C[C@@H]4C=C[C@]23O4)c1 | i | nt | nt | nt
O=C(C1CCCN(S(=O)(=O)c2ccc(Br)cc2)C1)N1CCOCC1 (stereo not drawn) | i | i | i | i
CC(C)Cn1c(-c2ccc(S(=O)(=O)N3CCCC3)cc2)csc1=Nc1ccccc1 | nt | nt | nt | i
CCOC(=O)c1c(NC(=O)C(=O)N/N=C/c2ccccc2OC)sc2c1CCCCC2 | i | i | i | i
CC1CCN(c2c(NCc3ccc(C(=O)NCCc4ccc(Cl)cc4)cc3)c(=O)c2=O)CC1 | i | 8.28µM | ? | i
COc1ccccc1OCCSc1ncnc2nc[nH]c12 | i | 12µM | i | i
COc1ccccc1N1CCN(CC(=O)c2c(C)n(C)c3ccccc23)CC1 | i | ? | ? | i
O=S(=O)(c1ccc(Cl)cc1)c1cc(O)ccc1O | i | i | i | 11µM
SMILES | SARS PLpro yeast | Pf growth 96h | Pf growth 48h | Sm TGR inh
N=c1c(C(=O)NC2CCCCC2)cc2c(=O)n3ccccc3nc2n1Cc1cccnc1 | i | i | ? | i
COC(=O)c1ccccc1NC(=O)C1=CC(c2ccc3c(c2)OCO3)=NS(=O)(=O)N1C | nt | nt | nt | i
O=C(NNC(=S)Nc1ccc(Cl)c(Cl)c1)c1ccccn1 | i | ? | 2.3µM | nt
O=C(Cc1ccc(S(=O)(=O)N2CCOCC2)s1)Nc1ccc(S(=O)(=O)N2CCCCC2)cc1 | i | ? | ? | i
CCOc1ccc(C(O)C(CN2CCOCC2)c2ccccc2)cc1 (stereo not drawn) | i | 10µM | ? | i
Cc1cc(NC(=O)CSc2nc3ccccc3c(=O)n2-c2ccccc2)no1 | i | nt | i | i
CCC(C)CCN1C(Nc2ccccc2)=NC[C@@H]1Cc1ccccc1 (stereo partly drawn) | i | ? | ? | i
COc1ccc(N/N=C(/C(C)=O)N2CCCc3ccccc32)cc1 | i | 12µM | i | i
CC1Cc2ccccc2N1S(=O)(=O)c1cccc(C(=O)NCCCO)c1 (stereo not drawn) | i | ? | i | i
CCOc1cc(CNc2ccc(Br)cc2)cc(Br)c1OCC(=O)NC(C)(C)C | i | nt | ? | i
COc1ccc(N=c2scc(-c3ccc(S(=O)(=O)N4CCOCC4)cc3)n2CCCO)cc1 | i | i | 12µM | i
CCc1ccc(CN(C)C(=O)c2cc(COc3cc(C)c(Cl)c(C)c3)on2)nc1 | i | i | i | i
CCOc1ccccc1NC(=O)c1ccc2[nH]c(C)c(C)c2c1 | i | ? | 15µM | i
COC(=O)c1ccc(C(=O)OC)c(NC(=O)CSc2cccc[n+]2[O-])c1 | i | 1.2µM | ? | i
